Assay results reported in PubChem BioAssay AID1159580 (chemical genetic matrix, 2015).
The campaign covered roughly 5,500 compounds. About 2,000 (36%) were called active. Not shown: some 18% with an inconclusive outcome. Cut-off read from the data, not from the text of the source: active = normalized growth mostly below about 0.91 (no sharp cut-off); inconclusive = no clear call, values can overlap the other calls; inactive = mostly above about 0.92. The list shows a part of the results.

Test: chemical genetic growth profiling, strain panel (AID 1159580);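 note: tested at 20 µM; growth read once vehicle control cultures reached saturation at 30 °C; 1 = growth at the plate median or of vehicle wells; lower values mean less growth of the strain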
Settings: growth OD

Measured: normalized growth

CCCCOc1ccc(C(=O)CCC(=O)O)cc1
active: S. cerevisiae deletion strains, locus YBR229C, strain ROT2, active compounds read low 0.915 | S. cerevisiae deletion strains, locus YDL101C, strain DUN1, active compounds read low 0.886 | S. cerevisiae deletion strains, locus YJR043C, strain POL32, active compounds read low 0.879 | S. cerevisiae deletion strains, locus YNL153C, strain GIM3, active compounds read low 0.904
inactive: S. cerevisiae deletion strains, locus YAL013W, strain DEP1, active compounds read low 0.977 | S. cerevisiae deletion strains, locus YCL061C, strain MRC1, active compounds read low 0.936 | S. cerevisiae deletion strains, locus YDL134C, strain PPH21, active compounds read low 1.04 | S. cerevisiae deletion strains, locus YDR150W, strain NUM1, active compounds read low 0.934 | S. cerevisiae deletion strains, locus YEL061C, strain CIN8, active compounds read low 1 | S. cerevisiae deletion strains, locus YGR078C, strain PAC10, active compounds read low 0.939 | S. cerevisiae deletion strains, locus YHR030C, strain SLT2, active compounds read low 0.997 | S. cerevisiae deletion strains, locus YHR087W, strain rtc3, active compounds read low 0.982 | S. cerevisiae deletion strains, locus YJR075W, strain HOC1, active compounds read low 0.931 | S. cerevisiae deletion strains, locus YKL190W, strain CNB1, active compounds read low 1.02 | S. cerevisiae deletion strains, locus YLR039C, strain RIC1, active compounds read low 0.945 | S. cerevisiae deletion strains, locus YLR058C, strain SHM2 (second series), active compounds read low 1.01 | S. cerevisiae deletion strains, locus YLR085C, strain ARP6, active compounds read low 0.985 | S. cerevisiae deletion strains, locus YLR262C, strain YPT6, active compounds read low 0.946 | S. cerevisiae deletion strains, locus YML094W, strain GIM5, active compounds read low 1.01 | S. cerevisiae deletion strains, locus YMR219W, strain ESC1, active compounds read low 0.983 | S. cerevisiae deletion strains, locus YMR263W, strain SAP30, active compounds read low 0.969 | S. cerevisiae deletion strains, locus YNL298W, strain CLA4 (second series), active compounds read low 1.01 | S. cerevisiae deletion strains, locus YNL322C, strain KRE1, active compounds read low 1.01 | S. cerevisiae deletion strains, locus YNR030W, strain Alg12, active compounds read low 0.982 | S. cerevisiae deletion strains, locus YOL006C, strain TOP1, active compounds read low 1.05 | S. cerevisiae deletion strains, locus YPL055C, strain LGE1, active compounds read low 0.909 | S. cerevisiae deletion strains, locus YPL241C, strain CIN2, active compounds read low 1.01 | S. cerevisiae deletion strains, locus YPR135W, strain CTF4, active compounds read low 1.03 | S. cerevisiae strains, strain wild type, active compounds read low 1.03
